Assay results reported in PubChem BioAssay AID602 (SRMLSC, 2007).
Hit rate of the full screen: of about 85,000 compounds, about 35 (0.04%) were called active. This is one part of a sample in which actives are shown more often than they occur.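 The calls were made as follows: active = viability drop by adding the cancer drug above about 55%, with treated viability meeting a 40% cutoff (limit read from the data); inactive = the rest, inconclusive results apart.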

Assay: reversal of MRP1-mediated doxorubicin resistance, primary screen, H69AR cells, doxorubicin co-treatment (AID 602);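 as to differential viability (reversal): larger differential means the compound sensitizes cells more to doxorubicin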
Settings: CellTiter-Glo, 72 h, at 10 µM; for differential viability (reversal): stronger effect = higher value
[1] = H69AR cells + 2 uM doxorubicin, measured here: viability with 2 uM doxorubicin, stronger effect = lower value
[2] = H69AR cells, measured here: cytotoxicity without doxorubicin

| SMILES | differential viability (reversal) (H69AR cells + 2 uM doxorubicin) | viability [1] [%] | viability [2] [%] |
| --- | --- | --- | --- |
| Cn1ccs/c1=N\S(=O)(=O)c1ccc(C(C)(C)C)cc1 | 11.8% (inactive) | 77.6 | 89.4 |
| Cc1ccc(-n2c(=O)c(C#N)cc3c(=O)n4ccccc4nc32)cc1C | -12.1% (inactive) | 87.2 | 75.1 |
| Cn1c(=O)c2c(SCC(=O)N3CCOCC3)nc(C3CC3)nc2n(C)c1=O | -2.72% (inactive) | 84.5 | 81.8 |
| Cc1ccc(N(CC(=O)Nc2cc(C)cc(C)c2)S(=O)(=O)c2cccc3nonc23)cc1 | -3.92% (inactive) | 101 | 96.6 |
| CC(C)=C1SC(N2CCN(c3cccc(C)c3)CC2)=NC1=O | 15.1% (inactive) | 81.8 | 96.9 |
| COC(=O)c1ccc(Sc2ccc(F)cc2)c(N)c1 | 11.2% (inactive) | 97.4 | 109 |
| O=C(c1ccccc1Oc1ccccc1)N1CCN(c2ccc(F)cc2)CC1 | 4.49% (inactive) | 95.8 | 100 |
| CCOC(=O)N1CCC(Nc2c(NCCCN3CCN(CC)CC3)c(=O)c2=O)CC1 | 2.1% (inactive) | 109 | 112 |
| Cc1cccc(OCCCC(=O)Nc2ccc(S(=O)(=O)N3CCCC3)cc2)c1 | 6.98% (inactive) | 82.2 | 89.2 |
| COCCCNC(=O)CN1CCN(Cc2ccccc2Cl)C1=O | 11.7% (inactive) | 86.8 | 98.5 |
| CCC(C)NC(=O)c1cc(Cl)ccc1OC (configuration not stated) | 6.89% (inactive) | 83.6 | 90.5 |
| COc1c(F)c(F)c(C(=O)O)c(Nc2ccccc2C)c1F | 3.75% (inactive) | 94.8 | 98.5 |
| CCOc1ccc2c(c1)C(c1ccc(C)cc1)=NNC(c1ccc(C)cc1)=N2 | -43% (inactive) | 64 | 21 |
| CC(C)C(=O)NC(NC(=S)NC1CCS(=O)(=O)C1)C(Cl)(Cl)Cl (configuration not stated) | 6.22% (inactive) | 95.7 | 102 |
| CCNc1nc(NC(C)C)nc(OCCOC(=O)c2ccccc2)n1 | -9.76% (inactive) | 93.2 | 83.5 |
| CCOC(=O)c1ccc(COC(=O)CCc2nc(-c3ccccc3)c(-c3ccccc3)o2)cc1 | -11.9% (inactive) | 83.3 | 71.4 |
| CCc1ccc2c(c1)C1(NN=C(c3ccccc3)S1)C(=O)N2 (configuration not stated) | -18.7% (inactive) | 34 | 15.2 |
| CCN(CC)CCn1c(=S)[nH]c2ncccc2c1=O | 12.4% (inactive) | 88.8 | 101 |
| COc1ccc(/C(N)=N/OC(=O)Oc2ccccc2)cc1 | -10.6% (inactive) | 93.2 | 82.6 |
| O=C(CN1CCSCC1)N/N=C/c1ccc(F)cc1 | 8.43% (inactive) | 90.1 | 98.5 |
| Cc1ccc(SCCC(=O)OCC(=O)Nc2ncc(Cl)cc2Cl)cc1 | 6.94% (inactive) | 72.7 | 79.6 |
| CCN(CC)CCNC(=O)CCCCCn1c(=O)[nH]c2cc(C(=O)OC)ccc2c1=O | 10.3% (inactive) | 91.6 | 102 |
| CCCCN1C(=O)/C(=C2/C=CC=CN2C)SC1=S | 1.69% (inactive) | 88.5 | 90.2 |
| O=C(CSc1nnc(-c2cccnc2)n1CCc1ccccc1)NCc1ccccc1 | 20.9% (inactive) | 68.7 | 89.6 |
| CCOc1nc(NCCN2CCOCC2)nc(Nc2ccc(C)cc2)n1 | 15.7% (inactive) | 76.1 | 91.8 |
| COC(=O)c1ccccc1NC(=O)CSc1nnnn1C | -8.64% (inactive) | 104 | 95.3 |
| COC(=O)CSc1snnc1-c1ccc(Cl)c(Cl)c1 | 8.05% (inactive) | 89.3 | 97.3 |
| CCCCNC(=O)OC(C)CNC(=O)OC (configuration not stated) | -15% (inactive) | 111 | 95.6 |
| Cc1ccc(OCc2nnc(NC(=O)OCC(C)C)s2)cc1 | 9.33% (inactive) | 92.3 | 102 |
